Assay outcomes as filed in PubChem.
Hits are enriched below; roughly 1.1% of the tested compounds scored in any of these assays.
bovine MsrA act: activates bovine MsrA enzyme | purified bovine MsrA, absorbance read-out | activation, % at 10.6 µM | 0.3% of 360,000 active | AID 602163; in the data active means activation above about 7.5%
MsrA inhibitor: inhibits bovine methionine sulfoxide reductase A; purified bovine MsrA, absorbance read-out; inhibition, % at 15.5 µM; 0.75% of 360,000 active; AID 651718
PKA-R2B act: PKA-R2B complex activation; activation, % at 11.4 µM; P22694+P31323; AID 504700; PKA-R2B holoenzyme dissociation, Cy5-IP20 fluorescence polarization; R2B truncated from residue 108, S112A mutant; 0% DMSO only, 100% 113 µM cGMP; 0.079% of 340,000 active;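 active means activation above a cutoff set at the mean over all compounds plus 3 SD, cut at about 18% in these data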;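 further: higher means more holoenzyme dissociation and a rise in polarization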
Target sequence (P31323 whole entry, looked up, other chains not shown, the tested form may be a part): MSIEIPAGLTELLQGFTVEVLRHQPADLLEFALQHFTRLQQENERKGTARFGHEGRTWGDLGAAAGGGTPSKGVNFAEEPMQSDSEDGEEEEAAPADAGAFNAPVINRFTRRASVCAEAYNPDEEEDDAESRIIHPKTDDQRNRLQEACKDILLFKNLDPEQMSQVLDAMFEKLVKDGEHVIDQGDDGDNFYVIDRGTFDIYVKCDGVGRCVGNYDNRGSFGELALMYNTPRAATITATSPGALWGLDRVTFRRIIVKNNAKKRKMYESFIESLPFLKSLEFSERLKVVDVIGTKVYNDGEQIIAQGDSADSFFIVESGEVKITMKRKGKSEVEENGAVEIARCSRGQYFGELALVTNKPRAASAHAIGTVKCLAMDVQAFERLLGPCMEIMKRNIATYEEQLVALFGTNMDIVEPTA
PKA-R1A act: activators of PKA-R1A complex | P00514+P68181 | PKA-R1A dissociation, Cy5-IP20 fluorescence polarization; scaled: DMSO 0%, 113 µM cGMP 100% | activation, % at 11.4 µM | 0.083% of 340,000 active | AID 504707;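 active means percent activation above the mean of all tested compounds plus 3 SD, cut at about 19% in these data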;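 further: higher means more PKAc released from R1A so a rise in polarization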
MsrA act confirm: confirmation of bovine methionine sulfoxide reductase A activators; shares compounds with bovine MsrA act; 12% of 1,000 active; activation, % at 10.6 µM; purified bovine MsrA, absorbance read-out; in the data active means activation above about 4%;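 further: enzyme coupled to thioredoxin and thioredoxin reductase with NADPH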
MsrA inh confirm: confirmation of bovine MsrA inhibitors | purified bovine MsrA, absorbance read-out | shares compounds with MsrA inhibitor | 41% of 2,300 active | inhibition, % at 15.5 µM;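 further: coupled to thioredoxin reductase with NADPH and selenocystamine and DMSO as substrate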
Each line names hits and unclear results; the compound was inactive in the other large screens (follow-up assays come after a bar, where shown). Unless noted, no stated cut-off is given here; in the data, active means inhibition above about 4.5%; inactive means the rest.

O=C1CC(C(=O)Nc2ccc(Br)cc2)S/C(=N\N=C\c2ccco2)N1 (centres undefined)	none
C=CCn1c(N)c(C(=O)NCc2cccnc2)sc1=S	bovine MsrA act 8.8 | MsrA act confirm inactive
CC(C)c1nc(NCC2CCCO2)c(C#N)c2c1COC(C)(C)C2 (centres undefined)	bovine MsrA act 10.0 | MsrA act confirm inactive
CCCCC(=O)NNC(=S)NC(=O)c1cccc([N+](=O)[O-])c1	bovine MsrA act 11 | MsrA act confirm inactive
Cc1cc(C(=O)O)ccc1-c1ccc(/C=N/n2cnnc2)o1	bovine MsrA act 8.4, MsrA inhibitor 9.2 | MsrA act confirm inactive | MsrA inh confirm 6.5
CCOC(=O)C1CCCN(C(=O)CCCn2nnnc2CN2CCOCC2)C1 (centres undefined)	bovine MsrA act 15 | MsrA act confirm inactive
CCCCCCCC[n+]1cccc(C(=O)N(CC)CC)c1	bovine MsrA act 18 | MsrA act confirm inactive
COC(=O)c1ccc(/C=C2/SC(=S)N(CCC(=O)NCCCN3CCOCC3)C2=O)cc1	bovine MsrA act 8.1 | MsrA act confirm inactive
COc1ccc(N2C(=O)c3n[nH]c(C(C)C)c3C2c2ccccc2)cc1 (centres undefined)	none (no result: bovine MsrA act, PKA-R2B act, PKA-R1A act)
Cc1cc(CN2CCN(c3ncc(Cc4ccccc4)cn3)CC2)cc(C)c1O	none (no result: bovine MsrA act, PKA-R2B act, PKA-R1A act)
CC(C)c1ccc(NC(=S)NCc2cccs2)cc1	bovine MsrA act 8.1 | MsrA act confirm inactive
O=[N+]([O-])c1ccc(N2CCN(S(=O)(=O)c3ccccc3[N+](=O)[O-])CC2)cc1NCc1cccnc1	none
COc1ccc(CN2C[C@@H](CO)O[C@@H](n3cnc4c(NCc5ccncc5)ncnc43)C2)cc1	none (no result: PKA-R2B act, PKA-R1A act)
CC(=O)O[C@@H]1C=C[C@@H](C#Cc2ccc(C(C)(C)C)cc2)O[C@@H]1COC(=O)NC(C)C	none (no result: bovine MsrA act, PKA-R2B act, PKA-R1A act)
C/C(=N/Nc1ccccc1C(=O)O)c1cccs1	bovine MsrA act 16 | MsrA act confirm inactive
COC(=O)Nc1nnc(COc2ccccc2)s1	bovine MsrA act 8.9 (no result: PKA-R2B act, PKA-R1A act) | MsrA act confirm inactive
CN(CC(=O)Nc1cccc(F)c1)C(=O)CCc1nc2sc3c(c2c(=O)[nH]1)CCCC3	none
C/C(N)=C(/C#N)C(=O)COC(=O)c1ccccc1C(=O)c1ccc(C)cc1	bovine MsrA act 8.6 | MsrA act confirm inactive
CN(C)C(=O)c1cccc(-c2cc(NC=O)c3ncc(-c4ccc(F)c(Cl)c4)n3c2)c1	bovine MsrA act 9.3 (no result: PKA-R2B act, PKA-R1A act) | MsrA act confirm inactive
Nc1ccc2c(c1)C(=O)C(=O)c1ccccc1-2	bovine MsrA act 40 | MsrA act confirm 29
Nc1ccc2c(c1)C(=O)c1ccccc1-2	none
CCCCCCCCN1C(=O)[C@@H](CC(=O)NCCCN2CCCC2=O)C[C@@]2(C(=O)OC)C1=C[C@H](C1CCCC1)O[C@@H]2C	none (no result: bovine MsrA act, PKA-R2B act, PKA-R1A act)
Nc1ccc(S(=O)(=O)c2ccc(N)nc2)cc1	bovine MsrA act 7.7 (no result: PKA-R2B act, PKA-R1A act) | MsrA act confirm inactive
Cc1cc(N2CCNC[C@H]2C)ccc1N1CCN(Cc2ccccc2)[C@@H](C)C1	none (no result: bovine MsrA act, PKA-R2B act, PKA-R1A act)
N#CC(c1nc2ccccc2nc1N1CCCC1)S(=O)(=O)c1ccccc1 (centres undefined)	none
CCCCCCCCCCCCCCCC[n+]1cccc(C(=O)N(CC)CC)c1	none
O=[N+]([O-])c1ccc(C=Nc2cccc3ccccc23)s1	bovine MsrA act 8.1 (no result: MsrA inhibitor) | MsrA act confirm 6.5
COC(=O)N1Cc2ccnnc2CC1c1ccccc1-c1ccccc1 (centres undefined)	none (no result: bovine MsrA act, PKA-R2B act, PKA-R1A act)
CC1=C(C(=O)Nc2ccccc2F)C(c2cccs2)NC(=S)N1 (centres undefined)	none
O=C(Nc1ccc2c(c1)OCCO2)NC12CC3CC(CC(C3)C1)C2	bovine MsrA act 9.1 | MsrA act confirm inactive
O=C(N[C@H](Cc1ccccc1)C(=O)NCCCN1CCCC1=O)[C@H]1O[C@@H](n2ccc(=O)[nH]c2=O)[C@H](O)[C@@H]1O	none (no result: bovine MsrA act, PKA-R2B act, PKA-R1A act)
Cc1nnc(SCCC#N)n(CCC#N)c1=O	bovine MsrA act 9.2 | MsrA act confirm inactive
COC(=O)c1ccc(C2=NOC(C)(c3nnc(Cc4ccccc4)o3)C2)cc1 (centres undefined)	bovine MsrA act 8.9 | MsrA act confirm inactive
CCOC(=O)N1CCN(c2c(F)cc3[nH]c(=S)[nH]c3c2Br)CC1	bovine MsrA act 12 | MsrA act confirm inactive
Cc1cc(C)nc(NS(=O)(=O)c2ccc(NC(=O)c3nn(-c4ccccc4)ccc3=O)cc2)n1	bovine MsrA act 14 | MsrA act confirm inactive
Cc1nn(C)cc1/C=C/C(=O)c1ccccc1	none
O=C(N/N=C/c1ccc(-c2ccc(S(=O)(=O)Nc3ncccn3)cc2)o1)c1cc2ccccc2cc1O	none
CCCN1CCCCC(NC(=O)c2ccccc2OC)C1=O (centres undefined)	none (no result: bovine MsrA act, PKA-R2B act, PKA-R1A act)
CN1/C(=C\C(=S)Nc2ccccc2)C(C)(C)c2ccccc21	bovine MsrA act 9.0 | MsrA act confirm inactive
CCCCNC(=O)CN(Cc1ccco1)S(=O)(=O)c1ccc(C(C)=O)cc1	bovine MsrA act 11 | MsrA act confirm inactive
Cc1cc(NC(=O)CCc2c[nH]c3ccccc23)ccc1Nc1cccnc1	none (no result: bovine MsrA act, PKA-R2B act, PKA-R1A act)
COC(=O)CSc1nc2sc3c(c2c(=O)n1-c1ccc(OC)cc1)CCN(C)C3	none
CCOC(=O)c1cccc(NC(=O)c2cnc3ccccc3n2)c1	bovine MsrA act 13 | MsrA act confirm inactive
O=C(N/N=C/c1ccc(O)c2ncccc12)c1cccc(Br)c1	bovine MsrA act 15 | MsrA act confirm inactive
Cc1ccc(-c2ccc(/C=N/NC(N)=S)o2)cc1	none
Cc1ccccc1Nc1nc(N)nc(COC(=O)[C@@H](NC(=O)c2ccccc2Cl)C(C)C)n1	bovine MsrA act 8.1 | MsrA act confirm inactive
CCN(CC)CCNC(=O)c1ccc2c(c1NCCO)C(=O)c1ccccc1C2=O	bovine MsrA act 24, MsrA inhibitor 14 (no result: PKA-R2B act, PKA-R1A act) | MsrA act confirm 8.7
O=C(NCc1cccnc1)C(=O)NCC1OCCN1S(=O)(=O)c1ccc(F)cc1 (centres undefined)	bovine MsrA act 8.4 | MsrA act confirm inactive
Cc1cccc2c1N(CCOc1ccccc1Cl)C(=O)C2=O	bovine MsrA act 8.0 | MsrA act confirm inactive
COc1cc(Cl)c(CNC[C@H]2O[C@@H](n3ccc(=O)[nH]c3=O)[C@H](O)[C@@H]2O)c(Cl)c1O	bovine MsrA act 10 | MsrA act confirm inactive
Cc1ccc(-n2ccc(=O)c(C(=O)Nc3ccc(S(=O)(=O)Nc4nccc(C)n4)cc3)n2)cc1	none
Nc1ncnc2[nH]c(=S)[nH]c12	bovine MsrA act 11 | MsrA act confirm inactive
CC(C)(C)c1ccc(C#C[C@@H]2C=C[C@@H](O)[C@@H](CO)O2)cc1	none (no result: bovine MsrA act, PKA-R2B act, PKA-R1A act)
CC(=O)Nc1cc(-c2cccc(C(=O)N(C)C)c2)cn2c(-c3ccc(F)c(Cl)c3)cnc12	none (no result: PKA-R2B act, PKA-R1A act)
O=C(NCC1CCN(C(=O)C(=O)c2cc3ccccc3o2)CC1)c1ccncc1	none (no result: bovine MsrA act, PKA-R2B act, PKA-R1A act)
